Hit rate of the full screen: of about 48,000 compounds, about 13,000 (27%) showed an effect of 50% or more. The list shows a part of the results.
System: Wolbachia pipientis
Experiment: Anti-Wolbachia Cell-Based Screen
Format: functional
Parameters: scale not given: in the data most compounds retested in dose-response had high values
Settings: 5 µM

| Compound | Percent Effect [%] |
| --- | --- |
| CCOCC(=O)NCCc1nc(C2CC2)cc(C(F)(F)F)n1 | 130.2 |
| Cc1ccc(S(=O)(=O)NCC2CNCCOC2)cc1Cl (stereo not given) | -1.884 |
| CCNc1ncc(C(=O)NC(CCN(C)C)c2ccccc2)cn1 (stereo not given) | 13.66 |
| O=C(c1csc(C2CC2)n1)N1CCCCC1Cn1cccn1 (stereo not given) | 99.33 |
| CSc1nnc(C2CCN(C(=O)N3CCOCC3)CC2)n1C(C)C | 91.83 |
| CN1CCO[C@@H]2CN(C(=O)c3ccc4[nH]ccc4c3)CC[C@@H]2C1.O=C(O)C(F)(F)F | -13.85 |
| O=C(NCC1CCCO1)c1nc2c(s1)CCCN2C(=O)C1CC1 (stereo not given) | 108.2 |
| O=C1CN(CCCNC(=O)Nc2ccccn2)CCN1 | 3.817 |
| Cn1nnnc1SCCNC(=O)CC1CCc2ccccc21 (stereo not given) | 1.963 |
| COc1ccc(CN2CCC(O)(CN3CCCCC3)C2)c(C)c1 (stereo not given) | 1.46 |
| COCCCC(=O)NCc1cccc(NC(N)=O)c1 | -9.096 |
| Cc1ccccc1-c1cc(CC2(C(=O)O)CCOCC2)on1 | 97.16 |
| COc1cccc2c1OCC(NC(=O)NCCC(N)=O)C2 (stereo not given) | 107.1 |
| O=C1CO[C@H]2CN(S(=O)(=O)c3ccccc3)C[C@H]2N1Cc1ccccc1 | -0.9845 |
| CCOc1ccc(Cl)c(C(=O)N2CCN(CC(O)CC)CC2)n1 (stereo not given) | 92.51 |
| Cc1cc(C2NC(=O)CN2Cc2ccc(Br)cc2)cc(C)c1O (stereo not given) | 98.83 |
| CCc1ccc(NC(=O)N2C[C@H]3C[C@H](C(=O)NC(C)C)[C@@H](C2)O3)cc1 | 101 |
| Cc1ccc(C)c(OC(C)C(=O)NCc2cccnc2)c1 (stereo not given) | -19.9 |
| O=C(c1ccc(N2CCCC2)nn1)N1CCc2ccccc21 | 13.46 |
| Cc1ncsc1CCN(C)C(=O)CN1CC2(CCCC2)CC1=O | -2.773 |
| Cc1ccsc1C(=O)NC(C)c1ccc2c(c1)CCC(=O)N2 (stereo not given) | -2.921 |
| Nc1nc(NCCO)cc(N2CCc3c([nH]c4ccccc34)C2)n1 | 98.87 |
| CCc1ccc(CN(CCN(C)C)Cc2ccc(C)s2)nc1 | 19.31 |
| CC(C)(NC(=O)Nc1cnn(CC2CCCO2)c1)c1nccs1 (stereo not given) | -5.14 |
| Cc1noc(C)c1CC(=O)N1CCCC(n2ccnc2C)C1 (stereo not given) | 104.6 |

| Compound | Percent Effect [%] |
| --- | --- |
| Nc1cnc(-c2cccc3ccnn23)cn1 | -6.103 |
| CC(C)OCCNC(=O)C1CCC(=O)N(C2CCCC2)C1 (stereo not given) | -13.5 |
| CCN(C(=O)NCc1ccc(C)cc1OC)C(C)c1cccnc1 (stereo not given) | 2.223 |
| Cc1cc(C2CCCN(CCCS(N)(=O)=O)C2)n[nH]1 (stereo not given) | 116 |
| CNC(=O)[C@@H]1C[C@@H](N)CN1C1CCN(Cc2ccccn2)CC1 | -2.984 |
| Cc1noc(C)c1C(=O)N1CCCN(Cc2cscn2)CC1 | 110.4 |
| O=C(CN1CCCNC1=O)Nc1ccccc1SC(F)(F)F | 20.21 |
| CC1CCc2nc(O)c(C(=O)NCCc3cccs3)cc2C1 (stereo not given) | -7.543 |
| O=C(CCc1ccsc1)N1CCCCC1Cn1cccn1 (stereo not given) | 114.6 |
| CC(=O)c1ccc(C(=O)N2CCC(c3cc(O)nc(C)n3)CC2)s1 | -1.622 |
| CN1CCC(N2CC[C@H](c3nc4ccc(C(F)(F)F)cc4[nH]3)C2)CC1 | -1.878 |
| COc1ccc(NC(=O)C2CC(=O)N(C)C2)cn1 (stereo not given) | 112.1 |
| CCNC(=O)[C@@H]1C[C@H](N)CN1C(=O)CCc1ccc(C)c(C)c1 | -20.38 |
| O=C(CNC(=O)C1CC1)NCC1CCCC1 | -13.86 |
| CC(C)=CCN1C[C@H]2CC[C@@H]1CN(C(=O)c1ccc3[nH]cnc3c1)C2 | 1.607 |
| CC(C)(C)CC(=O)N1CC[C@H]2NC(=O)N(Cc3ccccc3)C(=O)[C@H]21 | -1.242 |
| Cc1cc(C)n(CC(C)NC(=O)C(C)(C)c2ccccc2F)n1 (stereo not given) | 6.546 |
| O=C(c1ccco1)N(CC(F)(F)F)C1CCCOC1 (stereo not given) | -12.11 |
| CCS(=O)(=O)Cc1nnnn1-c1ccccc1 | 1.834 |
| Cc1ccc(C(=O)NC2CCN(C(=O)Nc3ccncc3)CC2)o1 | 166.8 |
| CC(=O)Nc1nc(C)c(S(=O)(=O)NCCc2ccccn2)s1 | 90.82 |
| CS(=O)(=O)N1CCC(CSc2ccccc2)C1 (stereo not given) | 7.413 |
| COCc1cc(N2C[C@@H](C)[C@](O)(C3CC3)C2)ncn1 | -1.024 |
| O=C1CC(c2ccc(C(=O)O)cc2)c2ncn(-c3cccc(Cl)c3)c2N1 (stereo not given) | -0.6524 |
| CC(C)C(C(N)=O)c1cccc(Cl)c1 (stereo not given) | -0.9613 |

| Compound | Percent Effect [%] |
| --- | --- |
| CCC1(CO)CCCN(C(=O)c2cc(COc3cccc(F)c3)[nH]n2)C1 (stereo not given) | 87.47 |
| O=C(CSc1ccc(F)cc1)NS(=O)(=O)c1ccc2c(c1)OCCO2 | -12.15 |
| CN1C(=O)C(c2cccnc2)CC12CCN(C(=O)c1ccc[nH]1)CC2 (stereo not given) | -0.8841 |
| Cn1c(NCC(=O)N2CCCC2)c(C#N)c(=O)n(C)c1=O | 6.318 |
| CC(C)(O)CCc1ccc(C(=O)NCCC2CCCOC2)cc1 (stereo not given) | -14.7 |
| Cc1cc(C(=O)N2CCCCC2)ccc1NS(C)(=O)=O | -18.21 |
| Cc1nc(C)n(CC2CCCN2Cc2cc(C)on2)n1 (stereo not given) | -8.278 |
| CC(=O)NC(Cc1c[nH]c2cc(F)ccc12)C(=O)Nc1cnn(C)c1 (stereo not given) | -8.595 |
| Cc1nc2cc(F)ccc2cc1C(=O)N1CCN(CC(C)O)CC1 (stereo not given) | -9.577 |
| Cc1nccn1CCC1CCCCN1Cc1cccc(CCN)c1 (stereo not given) | -7.51 |
| Cc1cn2c(CN(C)C(=O)c3ncoc3C)c(C)nc2s1 | -12.17 |
| Cc1ccccc1OCCCC(=O)NCc1ccnc(O)c1 | 0.1065 |
| O=C(NCC1CCOCC1)[C@H]1C[C@@H]2CCN(c3nncs3)C[C@@H]2O1.O=C(O)C(F)(F)F | 99.44 |
| COCCC(=O)N1CCCC1c1cccc(C)c1C (stereo not given) | 3.518 |
| COC(=O)NCC(=O)N1CCCn2nc(CN3CC[C@H](F)C3)cc2C1 | -5.697 |
| CCOc1cc(C)nc(N2CCN(Cc3nccn3CC)CC2)n1 | -15.08 |
| Cc1ccccc1C(=O)N1CCOC(c2ncc(CN(C)C)[nH]2)C1 (stereo not given) | 53.49 |
| COCC(=O)N1CCN(C)C(=O)C(Cc2ccccc2-c2cccs2)C1 (stereo not given) | 162.7 |
| O=C(CCN1C[C@H]2CC[C@@H]1CN(c1ncccn1)C2)NCc1ccco1 | -5.213 |
| COc1ccc(OC)c(C2CCN(C(=O)C3CCS(=O)(=O)CC3)C2)c1 (stereo not given) | -1.419 |
| O=C(c1c[nH]cn1)N1CCCn2c(nnc2Cn2cccc2)C1 | 4.942 |
| O=C1N(CC2CC2)CCCC1(O)CN1CCc2[nH]ncc2C1 (stereo not given) | -6.967 |
| Cc1csc([C@@H]2C[C@@H]3CCN(C(=O)c4cccn4C)C[C@H]3O2)n1 | -10.26 |
| CCn1nc(C)c2nnn(CC(=O)Nc3cccc(Cl)c3)c(=O)c21 | -0.8024 |
| CN1C(=O)CC(C(=O)O)C12CCN(Cc1cc(Cl)ccc1F)CC2 (stereo not given) | -0.96 |

| Compound | Percent Effect [%] |
| --- | --- |
| COc1ccc(Cl)cc1-n1cnc(CCNC(C)=O)c1 | -30.19 |
| COCc1ccccc1CNC(=O)CN1CCC2(CCOC2)C1 (stereo not given) | -0.6554 |
| CC(=O)Nc1nc(C2CCN(C(=O)C3CCC3)CC2)cs1 | 103.4 |
| CCCn1cc(NC(=O)c2cccc(CN3CC[C@H](O)C3)c2)nn1 | 12.98 |
| COCc1noc(Cn2ccc3ncccc3c2=O)n1 | 1.423 |
| CC1c2ncc(Cn3cccn3)n2CCN1S(C)(=O)=O.O=C(O)C(F)(F)F (stereo not given) | 89.72 |
| COCC1CC2(CCN(C(=O)c3ccc(F)cc3C)CC2)CO1 (stereo not given) | 14.78 |
| Cc1cncc(C2CCCN(C(=O)c3cnco3)C2)n1 (stereo not given) | 133.2 |
| Cc1ccc(NC2CCN(C(=O)c3cnc(C)s3)CC2)nn1 | -2.09 |
| CNCc1n[nH]c(=O)n1CC1CCCCC1 | 9.971 |
| CC(=O)NC1CCCN(C(=O)CNc2cc(Cl)cc(Cl)c2)C1 (stereo not given) | -7.422 |
| O=C(NCc1cnc2n1CCN(CC1CC1)CC2)C1CCC1 | 16.9 |
| NC(=O)CN1CCC(Nc2ccnc3ccc(Cl)cc23)CC1 | 13.98 |
| Cc1nc(CCCNC(=O)Nc2ccc(F)cc2F)n[nH]1 | 105.4 |
| CC(C)C1CN(C(=O)c2csc(CN(C)C)n2)CCC(=O)N1CC1CC1 (stereo not given) | -2.363 |
| CCc1nnc(CNC2CCN(c3ncnc4c(C)csc34)CC2)s1 | 6.605 |
| Cc1cnn(CC2CCN(CC(O)c3ccccc3Cl)CC2)c1 (stereo not given) | -9.107 |
| CCc1nnc2n1CCN(C(=O)c1cc3ccccc3[nH]1)C2 | 108.3 |
| O=C(c1ccoc1)N1CCC2(C1)CN(c1nccs1)C2 | -3.02 |
| Cc1nc(C)n(C2CCCN(C(=O)c3ccc4c(c3)COC4)C2)n1 (stereo not given) | -5.905 |
| O=C(CCCc1ncc(-c2ccccc2)o1)N1CCN(CCO)CC1 | -1.483 |
| CCc1cc(C(=O)N2CCC3(CCCN(CC4CC4)C3=O)C2)cs1 (stereo not given) | 55.55 |
| COc1cc2c(cc1-c1nc3c(cnn3C(C)C(C)C)[nH]1)OCO2 (stereo not given) | -3.309 |
| COCC(=O)N1CCN(C(=O)c2cccs2)C[C@H]1C(=O)OC | -7.618 |
| COc1cccc(CNC(=O)CN2CCCCC2Cn2cccn2)c1 (stereo not given) | 0.3805 |
